Cruzain inh Det = cruzain (T. cruzi) inhibition with detergent. P25779. purified cruzain, Z-FR-AMC fluorescence, 0.01% Triton. Potency, µM, inactives show max response, negative = inhibition, hits mostly inhibitors. 0.43% of 200,000 active;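 also: plate controls were neutral wells for no effect and buffer without enzyme for full effect; nearly all actives have a fitted effect of over 40% in size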
Target sequence (P25779 123-467 limits assumed): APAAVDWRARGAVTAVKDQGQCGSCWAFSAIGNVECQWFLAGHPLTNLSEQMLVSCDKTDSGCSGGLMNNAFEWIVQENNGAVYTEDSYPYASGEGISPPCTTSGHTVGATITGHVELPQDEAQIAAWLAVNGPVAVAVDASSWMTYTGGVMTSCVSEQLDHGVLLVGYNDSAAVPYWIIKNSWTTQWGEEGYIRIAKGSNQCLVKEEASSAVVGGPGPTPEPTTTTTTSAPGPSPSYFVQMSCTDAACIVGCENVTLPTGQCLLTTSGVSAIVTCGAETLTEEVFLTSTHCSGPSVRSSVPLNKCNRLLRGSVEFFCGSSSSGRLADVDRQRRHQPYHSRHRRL
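Cysteine protease activity tested under reducing, mildly acidic conditions (100 mM sodium acetate pH 5.5, 5 mM DTT) plus 0.01% Triton X-100. Cruzain 1.5 nM; substrate Z-FR-AMC 2 uM; 15 min compound preincubation at room temperature.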
Cruzain noTriton = cruzain (T. cruzi) inhibition without detergent. P25779. purified cruzain, Z-FR-AMC fluorescence, no detergent. Potency, µM, without a hit: max response, negative = inhibition, usual class: inhibitors. 2.3% of 200,000 active. AID 1476;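 also: plate controls were enzyme without inhibitor for no effect and buffer without enzyme for full effect; nearly all actives have a fitted effect of over 40% in size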
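Purified cruzain at 1.5 nM, pre-incubated 15 min with compound at room temperature in 100 mM sodium acetate pH 5.5, 5 mM DTT, 0.00005% Triton X-100. Reaction started with 2 uM Z-FR-AMC; AMC fluorescence increase over 60 s gives rate.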
* marks the source's active call; other numbers are inactive results; ? = inconclusive. Rows were chosen to be rich in hits. Some 2.4% of all compounds tested hit in one or more screens of this group. Calls follow the shape of the dose curve; as a rule, active = well fitted curve in the direction sought with a large enough effect; inconclusive = small, poorly fitted or top-dose-only effect, or another doubt; inactive = no such curve, though single readings can be large; an effect the other way counts as inactive or inconclusive. Potency is read from the fitted curve at half-maximal effect.

SMILES	Cruzain inh Det	Cruzain noTriton
Cc1cc(N)n2nc(-c3ccccc3)cc2n1	-4.1%	1.0%
Cc1ccc(NC(=O)N(Cc2ccc3c(c2)OCO3)Cc2cc3cc4c(cc3[nH]c2=O)OCCO4)cc1	2.2%	31.6µM*
S[C@@H]1CCCN(Cc2ccccc2)C1	-3.5%	-2.7%
COc1ccccc1C1Nc2cccc3cccc(c23)N1	-4.3%	25.1µM*
C[C@@]12CCC(=O)C=C1CC[C@H]1C2[C@@H](O)C[C@]2(C)[C@@H]1CC[C@@]2(O)C(=O)CO (stereo partly specified)	2.7%	-4.0%
c1cc2c3c(cccc3c1)NC1(CCCCCC1)N2	-0.6%	12.6µM*
COc1ccc(S(=O)(=O)Nc2ccccc2C(=O)NCc2ccco2)cc1Br	?	25.1µM*
COc1ccc(Cl)cc1N1Cc2ccccc2C1	-4.0%	25.1µM*
COc1ccc2[nH]c(=O)c(CN(Cc3cccs3)C(=S)Nc3cccc(C)c3)cc2c1	-3.0%	?
COc1cc2c(cc1NC(=O)C(C)N1CCN(S(=O)(=O)c3ccc(C)c(C)c3)CC1)oc1ccccc12 (stereo unspecified)	1.8%	7.94µM*
CCOC(=O)c1ccccc1NC(=O)N1CCN(Cc2cc(=O)n3nc(-c4ccccc4)sc3n2)CC1	1.7%	8.6%
O=C1CC(c2ccc(Br)cc2)c2c(c3ccccc3oc2=O)O1 (stereo unspecified)	-4.8%	-17.9%
COc1ccc2[nH]c3c(NCc4ccco4)ncnc3c2c1	17.8µM*	?
Cc1nc(C(=O)Nc2cccc(Cl)c2)nn1-c1cc(OC(C)C)c(Cl)cc1Cl	-0.8%	?
CCOc1ccc(-c2nc3c(C#N)c[nH]n3c2NC2CCCC2)cc1	-1.2%	9.0%
O=C(NCCN1C(=O)S/C(=C\c2ccc(Cl)cc2)C1=O)c1ccc(F)c(S(=O)(=O)N2CCOCC2)c1	-11.7%	?
COc1ccc(N2CCN(C(c3ccccc3)c3sc4nc(-c5ccco5)nn4c3O)CC2)cc1 (stereo unspecified)	-0.1%	8.5%
CCNc1nc(NOC)nc(OCC#N)n1	-0.6%	-3.2%
Cc1ccc(-c2cc3nc(-c4ccccc4)cc(N)n3n2)cc1	7.4%	25.1µM*
Cc1cccc(-c2nc(S(=O)(=O)c3ccccc3)c(N3CCN(c4ccccc4)CC3)o2)c1	-0.2%	-29.8%
Cc1ccccc1Nc1nc(-c2sc(NC(=O)c3cccc(Cl)c3)nc2C)cs1	1.6%	6.31µM*
CCOC(=O)c1cc(-c2ccc(N)cc2)sc1N	-16.8%	31.6µM*
CCN(CC)Cc1c(O)c(Cl)cc2c3c(c(=O)oc12)CCCC3	?	-22.0%
CC1CCN(C(=O)c2ccc3c(c2)N(Cc2ccccc2F)C(=O)c2ccccc2S3(=O)=O)CC1	-3.5%	14.1%
COc1ccc(Cl)cc1N/C(N)=N/c1nc(CSc2ccc(C)cc2)cc(=O)[nH]1	0.0%	?
SMILES	Cruzain inh Det	Cruzain noTriton
Cc1occc1C(=O)N=Nc1c(O)[nH]c2ccc(Br)cc12	-3.0%	12.6µM*
CCOC(=O)c1sc(NC(=O)Nc2ccccc2F)nc1C	-3.4%	-7.4%
Cc1nc(NC(=O)c2ccccc2)sc1-c1csc(Nc2cccc(Cl)c2)n1	6.4%	10µM*
Cc1c(Cl)cccc1NC(=O)c1ncn(-c2ccccc2)n1	0.8%	-2.8%
O=C(COc1ccc(Cl)cc1)N(Cc1ccccc1)c1nc(-c2ccccc2)cs1	4.1%	10µM*
COc1cc2c(cc1NC(=O)C(C)Oc1ccccc1)oc1ccccc12 (stereo unspecified)	-8.8%	-13.6%
C/C(CC(=O)Nc1cccc(Cl)c1)=N\NC(=O)Cc1ccc(Cl)cc1	-7.8%	0.5%
CCOc1cc(/C=N/NC(=O)c2cc(C)[nH]n2)ccc1OC(=O)c1ccc([N+](=O)[O-])cc1	3.8%	-1.2%
O=C(COC(=O)CNC(=O)c1ccccc1F)Nc1ccc2c(c1)OCCO2	8.91µM*	3.16µM*
CCN(CC)CCCCn1c(-c2ccccc2)nc2c(NCCOC)nc(C)nc21	-7.5%	-4.7%
CSCCC(NC(=O)c1ccccc1)C(=O)Nc1ccc(C)cc1 (stereo unspecified)	0.4%	-17.9%
CCC(=O)C1=C(c2cccc([N+](=O)[O-])c2)N(C(=O)CC)n2c(nnc2C2CCCCC2)S1	0.1%	-18.9%
CC(=O)NCC(=O)OCC(=O)c1ccc(C)c(C)c1	5.3%	9.1%
O=C(CN1CCOCC1)N/N=C/c1cc2ccccc2nc1Cl	-6.4%	-5.9%
Cc1cccc(NC(=S)N(Cc2cccs2)Cc2cc3cc(C)cc(C)c3[nH]c2=O)c1	-2.9%	25.1µM*
O=C1c2cccc(O)c2C(=O)c2c(O)cccc21	2.3%	-14.7%
CCOc1ccc(C(=O)NCC(=O)OCC(=O)c2ccc3c(c2)-c2ccccc2C3)cc1	-13.2%	?
Cc1cccn2c(=O)c(C(=O)N3CCN(c4ccc(Cl)cc4)CC3)cnc12	-9.0%	9.2%
COc1ccc(C2Nc3ccccc3C(=O)N2Cc2ccco2)cc1COc1ccc(F)cc1 (stereo unspecified)	-9.4%	25.1µM*
CN(C)c1ccc(-c2cncnc2NCc2ccccc2)cc1	-1.4%	-1.6%

Source: PubChem
